In PubChem BioAssay (NCI):
Compounds without any hit were thinned out: in the full panel of roughly 83,000, 20% have a hit.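 Growth was measured after 48 h exposure to one concentration of compound in 96-well plates. Values under 10 count as active.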 A number with no mark means an inactive call. Active and inactive are the calls of the source.

Tests used:
Assay in all cases: NCI-60 one-dose screen, 48 h (100 = growth as untreated, 0 = no growth, -100 = all killed)
Details in all cases: 10 µM
T-47D breast = tested on: T-47D breast
BT-549 breast = tested on: BT-549 breast
MDA-MB-435 melanoma = tested on: MDA-MB-435 melanoma
SW-620 colon = tested on: SW-620 colon
MCF7 breast = tested on: MCF7 breast
HCT-116 colon = tested on: HCT-116 colon
HCC-2998 colon = tested on: HCC-2998 colon
KM12 colon = tested on: KM12 colon

Row | SMILES | growth (T-47D breast) | growth (BT-549 breast) | growth (MDA-MB-435 melanoma) | growth (SW-620 colon) | growth (MCF7 breast) | growth (HCT-116 colon) | growth (HCC-2998 colon) | growth (KM12 colon)
1 | CC(=O)Nc1ccc(Sc2ccc(NC(C)=O)cc2)cc1 | 70.6% | 95.5% | 104% | 104% | 97.7% | 98.5% | 97.2% | 96.5%
2 | O=NN(CCCl)C(=O)NCc1ccc(-c2ccc(CNC(=O)N(CCCl)N=O)cc2)cc1 | 101% | 86.6% | 91.3% | 89.5% | 96.1% | 89.2% | 101% | 98.9%
3 | COc1cc(-c2nc3ccc(C)cc3[nH]2)ccc1OCC(=O)N=Nc1c(O)[nH]c2ccccc12 | -61.2% (active) | 18.9% | -52.6% (active) | -62.9% (active) | -73.4% (active) | -82.7% (active) | -91.2% (active) | -79.4% (active)
4 | CC(=O)Oc1c(C)c(C)c2c(c1C)CCC(C)(CC(=O)OCCCCCCCCCCC[P+](c1ccccc1)(c1ccccc1)c1ccccc1)O2 (stereo not given) | -64.1% (active) | -91.4% (active) | -89.2% (active) | -68.2% (active) | -87.2% (active) | -95.6% (active) | -61% (active) | -71.3% (active)
5 | OC(CNC1CCCC1)Cn1c2ccccc2c2ccccc21 (stereo not given) | -1.44% (active) | 53.8% | -2.91% (active) | -25.5% (active) | -66.2% (active) | -37.3% (active) | 1.39% (active) | 21.6%
6 | O=C(c1ccccc1)C(Nc1ccccc1)c1ccccc1 (stereo not given) | 76.5% | 94.4% | 102% | 97.6% | 101% | 87.1% | 101% | 93.4%
7 | c1ccc(OCCC[P+](c2ccccc2)(c2ccccc2)c2ccccc2)cc1 | 13.3% | 11% | 0.653% (active) | 18.9% | 4.3% (active) | 6.18% (active) | 14.3% | 6.18% (active)
8 | COc1cc(-c2c(C#N)c(N)n3c(nc4ccccc43)c2C#N)cc(Br)c1OC | 65.8% | 65.1% | 62.8% | 41.4% | 24.6% | 18.8% | 89.5% | 21.1%
9 | COc1ccc(/C=C2\SC(=S)N(CCCN3CCOCC3)C2=O)c(OC)c1 | 71.2% | 96.1% | 101% | 105% | 76% | 92.2% | 109% | 97.2%
10 | COC(=O)c1cnc2c(c1)Oc1ccccc1-c1ccnn1-2 | 84.4% | 102% | 99.5% | 99.4% | 96.3% | 92.1% | 99.7% | 109%
11 | C#C[C@]1(O)CC[C@H]2[C@@H]3CC[C@H]4CC(F)(F)CC[C@]4(C)[C@H]3CC[C@@]21C | 64.7% | 58.6% | 84% | 87.9% | 88.9% | 76.6% | 112% | 87.2%
12 | COc1cc(-c2n/c(=C\c3c(O)[nH]c4ccccc34)cc3c2=Nc2ccccc2-3)cc(OC)c1OC | 51.7% | 6.59% (active) | -7.06% (active) | 33.4% | 3.28% (active) | 3.38% (active) | -20.4% (active) | 5.99% (active)
13 | CCN(CC)CCn1c(=N)n(CC(O)c2ccc(Cl)c(Cl)c2)c2ccccc21 (stereo not given) | 66.5% | 76.7% | 1.39% (active) | 93.5% | 90% | 77.7% | 74.5% | 84.4%
14 | Cc1nc2ccc(-n3c(-c4ccc(Cl)cc4)nc4ccccc4c3=O)cc2n1Cc1ccccc1 | 78.8% | 83.3% | 97.2% | 93.7% | 85% | 93% | 107% | 97.8%
15 | Cc1nnc2c3nnc(-c4ccc(Cl)cc4)n3c3ccccc3n12 | 105% | 91.5% | 94.9% | 106% | 101% | 101% | 102% | 103%
16 | COc1cc(C2C=C(c3ccc(Cl)cc3)N=C3SC(C)=CN32)cc(OC)c1OC (stereo not given) | 72.2% | 88.5% | 72.9% | 94.5% | 67.6% | 50.3% | 101% | 94.1%
17 | C/C(=N\NC(=S)N1CCCC1)c1ccccn1 | 18.3% | 28.1% | 19.2% | 22.6% | 14.2% | 22.3% | 14.7% | 17.4%
18 | O=C(NCc1cn(Cc2cccc(Oc3ccccc3)c2)nn1)c1cccnc1Nc1ccccc1 | 72.3% | 81.8% | -8.66% (active) | 40.8% | 18.1% | 26.1% | 57.1% | 29.5%
19 | O=S(=O)(NC1c2ccccc2Oc2ccccc21)c1cc(Cl)ccc1Cl | 74.1% | 91.1% | 105% | 87.5% | 91.9% | 90.4% | 99.1% | 102%
20 | CCOC(=S)Sc1ccc([N+](=O)[O-])cc1[N+](=O)[O-] | 83.6% | 24.1% | 61.7% | 35.4% | 65.5% | 31% | 101% | 22.5%
21 | COc1ccc2nc(C)cc(Nc3ccc(Cl)cc3)c2c1 | 102% | 103% | 108% | 106% | 89% | 101% | 107% | 107%
22 | C=CCNC(=S)NN | 50.5% | 99.2% | 95.4% | 85.5% | 8.89% (active) | 6.82% (active) | 107% | 98.6%
23 | NS(=O)(=O)c1ccc(N2N=C(c3ccc(-c4ccccc4)cc3)CC2c2ccc(Cl)cc2)cc1 (stereo not given) | 74.6% | 116% | 77.4% | 93.2% | 62.6% | 50.4% | 89.3% | 68.6%
24 | COc1ccc(C2=NNC(c3sc(Cl)nc3Cl)C2)cc1 (stereo not given) | 27.9% | 53.3% | 80% | 29.1% | 40.8% | 28% | 72.1% | 79.5%
25 | C[C@H](NC(=O)[C@@H]1CSSC[C@@H](NC(=O)Cc2nc3ccccc3cc2O)C(=O)NCC(=O)N1C)c1ccccc1 | 77.1% | 83.8% | 70.7% | 94% | 51.7% | 44.7% | 94.9% | 56%
